From the supplement of paper PMC10849652
Of roughly 7,900 targets only a part is listed; those with a hit were picked by preference. About 0.6% of all pairs of compound and target were hits.

Experiments:
Test in all cases: log2 fold change, soluble protein after heating vs DMSO (PISA); higher = thermal stabilisation; K562 cells, 10 uM, 30 min; active = over 0.2 and 3.5 SD of the protein, either way, in both replicates (recomputed)
[1] = compound: CC1=C(C=C(C=C1)NC(=O)C2=CC(=CC=C2)C(C)(C)C#N)NC3=CC4=C(C=C3)N=CN(C4=O)C
Outline: (§1)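 Quantification of soluble protein used TMTpro 16plex LC-MS/MS, with channel sums equalised. Samples were the supernatant after 21,000xg for 90 min of pooled aliquots from K562 cells (2×10^6 cells/mL) treated with 10 μM compound for 30 min, heated for 3 min over 48°C-58°C, and extracted in PBS with 0.5% NP-40 at 4°C. Values, from duplicates, describe thermal stability against control samples on a log2 fold-change scale.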

[2] = compound: CC1=C(C=C(C=C1)NC(=O)C2=CC(=CC=C2)N(C)C)NC(=O)C3=CC=C(C=C3)O
Outline: as §1

[3] = compound: CC1=CC=C(C=C1)SC2=C3C=C(SC3=CN=C2)C(=O)N
Outline: as §1

[4] = compound: CC1=NC(=CC=C1)C2=C(N=C(N2)C(C)(C)C)C3=CC4=NC=CN=C4C=C3
Outline: as §1

Nexturastat A = compound: CCCCN(Cc1ccc(C(=O)NO)cc1)C(=O)Nc1ccccc1 [Nexturastat A]
Outline: as §1

vemurafenib = compound: CCCS(=O)(=O)Nc1ccc(F)c(C(=O)c2c[nH]c3ncc(-c4ccc(Cl)cc4)cc23)c1F [vemurafenib]
Outline: as §1

[5] = compound: CCCS(=O)(=O)Nc1ccc(F)c(C(=O)c2c[nH]c3ncc(Cl)cc23)c1F
Outline: as §1

[6] = compound: CCCc1cc(C)[nH]c(=O)c1CNC(=O)c1cc(-c2ccnc(N3CCN(C)CC3)c2)cc2c1cnn2C(C)C
Outline: as §1

givinostat = compound: CCN(CC)Cc1ccc2cc(COC(=O)Nc3ccc(C(=O)NO)cc3)ccc2c1 [givinostat]
Outline: as §1

barasertib = compound: CCN(CCCOc1ccc2c(Nc3cc(CC(=O)Nc4cccc(F)c4)[nH]n3)ncnc2c1)CCOP(=O)(O)O [barasertib]
Outline: as §1

[7] = compound: CC[C@@H]1C(=O)N(C)c2cnc(Nc3ccc(C(=O)NC4CCN(C)CC4)cc3OC)nc2N1C1CCCC1
Outline: as §1

volasertib = compound: CC[C@@H]1C(=O)N(C)c2cnc(Nc3ccc(C(=O)N[C@H]4CC[C@H](N5CCN(CC6CC6)CC5)CC4)cc3OC)nc2N1C(C)C [volasertib]
Outline: as §1

[8] = compound: CC[C@H](C)N1C=C(C2=C(C=C(C=C21)C3=CN=C(C=C3)N4CCNCC4)C(=O)NCC5=C(C=C(NC5=O)C)C)C
Outline: as §1

epoxomicin = compound: CC[C@H](C)[C@@H](C(=O)N[C@@H]([C@@H](C)O)C(=O)N[C@@H](CC(C)C)C(=O)[C@]1(CO1)C)NC(=O)[C@H]([C@@H](C)CC)N(C)C(=O)C [epoxomicin]
Outline: as §1

[9] = compound: CCn1c(C(=O)N(C2CC2)C2CC2)cc2c3c(ncn3C)c(Nc3cc(C)n(C)n3)nc21
Outline: as §1

[10] = compound: CCn1cc(-c2ccnc3[nH]c(-c4cccc(CN(C)C)c4)cc23)c(-c2ccc(NC(=O)N(C)C)cc2)n1
Outline: as §1

[11] = compound: CN(C)CC(=O)Nc1ccc2[nH]c(=O)c3ccccc3c2c1
Outline: as §1

rosiglitazone = compound: CN(CCOC1=CC=C(C=C1)C[C@H]2C(=O)NC(=O)S2)C3=CC=CC=N3 (racemic) [rosiglitazone]
Outline: as §1

[12] = compound: CN1C2=C(C3=C1C(=O)N(N=C3)CC4=CC(=CC=C4)N)SC(=C2)S(=O)C
Outline: as §1

[13] = compound: CN1CCC(CNc2ccc3ncc(-c4cccc(OC(F)(F)F)c4)n3n2)CC1
Outline: as §1

Measured: log2 fold change

RBM17 (UniProt Q96I25)
Chain of UniProt Q96I25 (Q96I25 whole entry, looked up): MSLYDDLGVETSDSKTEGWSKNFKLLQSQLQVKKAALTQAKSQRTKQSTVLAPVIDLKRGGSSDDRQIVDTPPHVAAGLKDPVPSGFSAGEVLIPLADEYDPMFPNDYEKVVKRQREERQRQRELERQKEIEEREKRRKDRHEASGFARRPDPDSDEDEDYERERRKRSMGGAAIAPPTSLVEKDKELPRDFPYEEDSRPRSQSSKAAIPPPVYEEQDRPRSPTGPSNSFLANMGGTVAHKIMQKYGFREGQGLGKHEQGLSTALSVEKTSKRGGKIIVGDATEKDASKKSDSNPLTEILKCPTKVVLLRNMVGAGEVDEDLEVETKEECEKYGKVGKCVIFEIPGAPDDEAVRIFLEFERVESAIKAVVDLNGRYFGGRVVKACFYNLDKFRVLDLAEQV
inactive: [1] -0.004 | [2] -0.036 | [3] 0.057 | [4] 0.012 | Nexturastat A 0.007 | vemurafenib 0.068 | [5] 0.118 | [6] 0.013 | givinostat 0.028 | barasertib 0.043 | [7] -0.08 | [8] 0.085 | epoxomicin 0.066 | [9] -0.271 | [10] -0.059 | [11] 0.048 | rosiglitazone 0.099 | [12] 0.088 | [13] -0.037
active: volasertib -0.422

RB1 (UniProt P06400)
active: [13] -0.265
inactive: [1] 0.016 | [2] -0.011 | [3] 0.034 | [4] 0.003 | Nexturastat A -0.1 | vemurafenib -0.01 | [5] -0.008 | [6] -0.026 | givinostat -0.02 | barasertib -0.004 | [7] 0.018 | volasertib 0.034 | [8] 0.016 | epoxomicin 0.041 | [9] -0.016 | [10] -0.05 | [11] 0.008 | rosiglitazone 0.009 | [12] -0.064

RSPRY1 (UniProt Q96DX4)
active: [13] 0.219
inactive: [1] 0.106 | [2] -0.026 | [3] -0.183 | [4] -0.035 | Nexturastat A -0.021 | vemurafenib 0.034 | [5] -0.031 | [6] -0.107 | givinostat -0.007 | barasertib -0.004 | [7] 0.082 | volasertib -0.001 | [8] -0.019 | epoxomicin 0.034 | [9] 0.006 | [10] -0.034 | [11] -0.014 | rosiglitazone 0.011 | [12] -0.176

RRAGB (UniProt Q5VZM2)
Chain of UniProt Q5VZM2 (Q5VZM2 whole entry, looked up): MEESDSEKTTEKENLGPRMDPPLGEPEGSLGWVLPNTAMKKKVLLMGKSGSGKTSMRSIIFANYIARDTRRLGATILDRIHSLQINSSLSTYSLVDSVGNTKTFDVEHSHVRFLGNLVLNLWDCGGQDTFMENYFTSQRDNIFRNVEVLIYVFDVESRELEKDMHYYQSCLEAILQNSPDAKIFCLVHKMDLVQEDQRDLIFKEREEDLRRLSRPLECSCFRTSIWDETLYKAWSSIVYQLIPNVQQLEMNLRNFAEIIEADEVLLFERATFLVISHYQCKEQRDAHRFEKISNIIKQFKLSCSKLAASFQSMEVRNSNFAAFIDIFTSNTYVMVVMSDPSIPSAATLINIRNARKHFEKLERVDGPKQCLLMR
inactive: [1] 0.013 | [2] 0.018 | [3] 0.011 | [4] -0.01 | Nexturastat A -0.071 | vemurafenib 0.001 | [5] 0.028 | [6] -0.023 | givinostat -0.044 | barasertib -0.004 | [7] 0 | volasertib 0.011 | [8] -0.017 | epoxomicin 0.047 | [9] 0.015 | [10] -0.041 | [11] -0.027 | rosiglitazone -0.015 | [12] -0.022 | [13] -0.191

RAD50 isoform 2 (UniProt Q92878)
Chain of UniProt Q92878 (Q92878 whole entry, looked up): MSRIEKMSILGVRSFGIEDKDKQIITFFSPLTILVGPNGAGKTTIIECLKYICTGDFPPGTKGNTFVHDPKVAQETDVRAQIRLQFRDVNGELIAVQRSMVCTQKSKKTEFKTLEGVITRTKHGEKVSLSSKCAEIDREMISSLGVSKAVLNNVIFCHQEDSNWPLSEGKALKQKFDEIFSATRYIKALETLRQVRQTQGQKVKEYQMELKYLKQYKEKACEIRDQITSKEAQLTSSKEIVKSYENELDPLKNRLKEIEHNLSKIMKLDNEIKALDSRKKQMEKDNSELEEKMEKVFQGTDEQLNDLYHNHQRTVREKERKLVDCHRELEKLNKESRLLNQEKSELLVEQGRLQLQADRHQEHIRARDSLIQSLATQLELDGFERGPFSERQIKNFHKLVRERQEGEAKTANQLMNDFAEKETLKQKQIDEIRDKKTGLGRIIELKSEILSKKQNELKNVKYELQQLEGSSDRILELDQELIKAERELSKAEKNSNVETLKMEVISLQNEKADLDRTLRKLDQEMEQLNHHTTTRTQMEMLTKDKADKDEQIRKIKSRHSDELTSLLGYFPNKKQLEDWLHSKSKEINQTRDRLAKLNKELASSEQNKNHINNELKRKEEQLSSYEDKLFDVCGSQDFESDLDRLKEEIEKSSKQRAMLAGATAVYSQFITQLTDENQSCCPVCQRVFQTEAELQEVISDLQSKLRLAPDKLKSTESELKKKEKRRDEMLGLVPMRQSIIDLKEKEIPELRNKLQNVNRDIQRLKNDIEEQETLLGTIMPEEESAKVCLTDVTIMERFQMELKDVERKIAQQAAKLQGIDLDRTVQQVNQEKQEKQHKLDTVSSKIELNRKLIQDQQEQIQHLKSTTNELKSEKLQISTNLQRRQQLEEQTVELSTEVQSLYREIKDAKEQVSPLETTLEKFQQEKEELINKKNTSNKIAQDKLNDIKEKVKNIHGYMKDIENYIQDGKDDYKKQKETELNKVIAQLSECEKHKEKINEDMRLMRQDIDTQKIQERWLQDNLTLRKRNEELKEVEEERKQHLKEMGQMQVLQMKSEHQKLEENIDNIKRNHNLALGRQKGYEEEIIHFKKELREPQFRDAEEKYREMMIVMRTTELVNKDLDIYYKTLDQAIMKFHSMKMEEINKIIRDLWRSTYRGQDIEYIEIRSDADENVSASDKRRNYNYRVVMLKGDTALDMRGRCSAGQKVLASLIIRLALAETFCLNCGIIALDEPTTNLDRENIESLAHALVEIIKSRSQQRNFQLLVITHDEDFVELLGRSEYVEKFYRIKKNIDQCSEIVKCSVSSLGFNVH
inactive: [1] 0 | [2] -0.024 | [3] 0.004 | [4] 0.009 | Nexturastat A -0.005 | vemurafenib 0.027 | [5] 0.038 | [6] 0.014 | givinostat 0.026 | barasertib 0.033 | [7] -0.069 | [8] 0.041 | epoxomicin 0.041 | [9] -0.012 | [10] -0.001 | [11] 0.025 | rosiglitazone 0.031 | [12] -0.03 | [13] -0.074
active: volasertib -0.228

RRP9 (UniProt O43818)
Chain of UniProt O43818 (O43818 whole entry, looked up): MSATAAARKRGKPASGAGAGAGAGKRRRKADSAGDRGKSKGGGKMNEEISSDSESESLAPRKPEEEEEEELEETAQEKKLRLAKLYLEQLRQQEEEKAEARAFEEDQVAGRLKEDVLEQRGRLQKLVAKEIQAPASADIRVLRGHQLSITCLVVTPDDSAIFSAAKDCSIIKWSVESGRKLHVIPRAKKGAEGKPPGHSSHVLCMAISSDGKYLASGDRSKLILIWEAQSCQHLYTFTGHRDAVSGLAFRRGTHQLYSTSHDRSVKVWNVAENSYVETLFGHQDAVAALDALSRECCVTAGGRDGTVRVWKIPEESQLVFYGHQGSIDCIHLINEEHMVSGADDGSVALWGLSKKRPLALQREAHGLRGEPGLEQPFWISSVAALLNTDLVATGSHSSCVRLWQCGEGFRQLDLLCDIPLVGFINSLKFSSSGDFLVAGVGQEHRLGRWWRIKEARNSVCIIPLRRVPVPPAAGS
inactive: [1] -0.03 | [2] 0.057 | [3] -0.046 | [4] -0.081 | Nexturastat A 0.095 | vemurafenib -0.026 | [5] -0.074 | [6] 0.009 | givinostat 0.047 | barasertib -0.084 | [7] 0.09 | volasertib 0.148 | [8] -0.049 | epoxomicin -0.107 | [9] -0.017 | [10] 0.136 | [11] -0.113 | rosiglitazone -0.129 | [12] 0.039 | [13] 0.236

RPS15 (UniProt P62841)
inactive: [1] -0.014 | [2] 0.038 | [3] -0.146 | [4] 0.005 | Nexturastat A 0.285 | vemurafenib -0.117 | [5] -0.175 | [6] 0.1 | givinostat -0.041 | barasertib -0.125 | [7] 0.2 | volasertib 0.294 | [8] -0.017 | epoxomicin -0.056 | [9] 0 | [10] 0.061 | [11] -0.099 | rosiglitazone -0.113 | [12] 0.164 | [13] 0.02

RCC1 isoform 2 (UniProt P18754)
Chain of UniProt P18754 (P18754 whole entry, looked up): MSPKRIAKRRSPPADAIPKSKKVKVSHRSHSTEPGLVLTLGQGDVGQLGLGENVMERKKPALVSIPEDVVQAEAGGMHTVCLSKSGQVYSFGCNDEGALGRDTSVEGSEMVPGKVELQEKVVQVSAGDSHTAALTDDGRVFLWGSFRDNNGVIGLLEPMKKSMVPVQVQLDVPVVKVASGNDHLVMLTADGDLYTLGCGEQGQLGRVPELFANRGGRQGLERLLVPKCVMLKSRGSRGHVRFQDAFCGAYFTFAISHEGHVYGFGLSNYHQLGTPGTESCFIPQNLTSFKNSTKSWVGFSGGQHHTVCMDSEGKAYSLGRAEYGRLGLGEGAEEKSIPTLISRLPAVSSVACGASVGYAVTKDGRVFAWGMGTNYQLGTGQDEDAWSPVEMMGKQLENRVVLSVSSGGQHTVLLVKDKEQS
inactive: [1] 0.197 | [2] -0.129 | [3] 0.073 | [4] 0.055 | Nexturastat A -0.027 | vemurafenib 0.13 | [5] 0.104 | [6] 0.111 | givinostat 0.087 | barasertib 0.053 | [7] -0.037 | volasertib -0.063 | [8] 0.044 | epoxomicin 0.118 | [9] -0.185 | [10] -0.02 | [11] 0.168 | rosiglitazone 0.053 | [12] -0.09 | [13] 0.11

REL (UniProt Q04864)
Chain of UniProt Q04864 (Q04864 whole entry, looked up): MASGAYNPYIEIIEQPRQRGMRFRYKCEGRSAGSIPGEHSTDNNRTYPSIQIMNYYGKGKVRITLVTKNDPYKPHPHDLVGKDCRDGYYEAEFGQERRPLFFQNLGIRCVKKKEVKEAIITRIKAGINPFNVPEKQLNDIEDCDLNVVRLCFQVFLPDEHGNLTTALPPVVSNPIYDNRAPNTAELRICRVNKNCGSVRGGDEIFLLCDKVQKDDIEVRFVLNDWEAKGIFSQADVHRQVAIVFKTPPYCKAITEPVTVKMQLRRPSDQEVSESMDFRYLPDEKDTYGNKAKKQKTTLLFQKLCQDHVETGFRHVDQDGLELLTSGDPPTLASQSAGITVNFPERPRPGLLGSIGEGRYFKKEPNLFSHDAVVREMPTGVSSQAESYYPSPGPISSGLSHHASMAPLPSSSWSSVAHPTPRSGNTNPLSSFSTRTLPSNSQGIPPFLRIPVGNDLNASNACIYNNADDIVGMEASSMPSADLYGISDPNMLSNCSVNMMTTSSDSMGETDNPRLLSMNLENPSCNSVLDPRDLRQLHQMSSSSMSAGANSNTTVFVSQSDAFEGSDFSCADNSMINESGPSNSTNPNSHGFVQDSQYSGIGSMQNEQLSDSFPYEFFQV
inactive: [1] 0.001 | [2] -0.044 | [3] 0.033 | [4] -0.004 | Nexturastat A -0.053 | vemurafenib 0.044 | [5] 0.077 | [6] -0.022 | givinostat 0.101 | barasertib 0.079 | [7] 0.045 | volasertib -0.176 | [8] -0.022 | epoxomicin 0.043 | [9] -0.062 | [10] 0.159 | [11] 0.003 | rosiglitazone 0.063 | [12] 0.011 | [13] 0.141

RABGGTA (UniProt Q92696)
Chain of UniProt Q92696 (Q92696 whole entry, looked up): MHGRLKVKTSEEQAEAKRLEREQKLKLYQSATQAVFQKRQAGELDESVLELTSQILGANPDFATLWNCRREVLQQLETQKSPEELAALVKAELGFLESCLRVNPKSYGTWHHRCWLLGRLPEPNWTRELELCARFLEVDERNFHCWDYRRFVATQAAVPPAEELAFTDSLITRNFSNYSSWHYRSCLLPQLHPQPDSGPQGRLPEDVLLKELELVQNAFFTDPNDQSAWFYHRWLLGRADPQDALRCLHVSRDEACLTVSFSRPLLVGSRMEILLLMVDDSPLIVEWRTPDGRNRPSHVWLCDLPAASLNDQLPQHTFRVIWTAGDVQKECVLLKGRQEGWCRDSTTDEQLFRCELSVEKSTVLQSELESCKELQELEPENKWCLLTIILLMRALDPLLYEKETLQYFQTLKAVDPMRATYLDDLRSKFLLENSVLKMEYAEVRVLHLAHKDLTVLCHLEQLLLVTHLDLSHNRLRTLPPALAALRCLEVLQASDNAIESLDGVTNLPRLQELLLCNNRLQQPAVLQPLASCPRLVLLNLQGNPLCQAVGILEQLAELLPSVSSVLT
inactive: [1] 0.019 | [2] 0.04 | [3] -0.004 | [4] 0.002 | Nexturastat A -0.084 | vemurafenib 0.003 | [5] 0.005 | [6] -0.023 | givinostat -0.024 | barasertib 0.017 | [7] 0.029 | volasertib -0.087 | [8] -0.013 | epoxomicin 0.021 | [9] -0.032 | [10] -0.051 | [11] -0.015 | rosiglitazone 0.054 | [12] -0.111 | [13] -0.023

SAAL1 (UniProt Q96ER3)
Chain of UniProt Q96ER3 (Q96ER3 whole entry, looked up): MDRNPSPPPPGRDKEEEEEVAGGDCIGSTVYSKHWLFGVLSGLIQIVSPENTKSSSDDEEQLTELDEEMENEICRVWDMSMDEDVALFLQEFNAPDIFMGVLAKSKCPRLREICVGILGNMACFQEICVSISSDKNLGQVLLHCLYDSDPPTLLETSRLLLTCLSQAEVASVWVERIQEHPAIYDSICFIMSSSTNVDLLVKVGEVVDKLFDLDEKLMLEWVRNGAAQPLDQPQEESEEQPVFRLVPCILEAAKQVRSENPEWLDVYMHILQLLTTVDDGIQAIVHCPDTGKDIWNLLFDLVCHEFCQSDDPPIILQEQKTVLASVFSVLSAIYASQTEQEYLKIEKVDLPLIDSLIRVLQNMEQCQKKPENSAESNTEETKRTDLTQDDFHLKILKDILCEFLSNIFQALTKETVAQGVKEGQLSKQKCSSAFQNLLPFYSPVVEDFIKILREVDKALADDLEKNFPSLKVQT
active: volasertib -0.245
inactive: [1] 0.004 | [2] -0.008 | [3] 0.006 | [4] 0.009 | Nexturastat A -0.078 | vemurafenib -0.017 | [5] 0.035 | [6] -0.014 | givinostat -0.059 | barasertib 0.046 | [7] -0.167 | [8] 0.001 | epoxomicin 0.025 | [9] -0.038 | [10] 0.025 | [11] -0.025 | rosiglitazone 0.051 | [12] -0.012 | [13] -0.219

SLC1A5 (UniProt Q15758)
inactive: [1] 0.007 | [2] 0.002 | [3] 0.019 | [4] -0.01 | Nexturastat A -0.053 | vemurafenib -0.006 | [5] 0.012 | [6] -0.01 | givinostat -0.022 | barasertib -0.04 | [7] 0.095 | volasertib 0.027 | [8] -0.043 | epoxomicin -0.001 | [9] 0.042 | [10] -0.014 | [11] -0.02 | rosiglitazone -0.009 | [12] -0.114
active: [13] 0.226

REEP4 (UniProt Q9H6H4)
Chain of UniProt Q9H6H4 (Q9H6H4 whole entry, looked up): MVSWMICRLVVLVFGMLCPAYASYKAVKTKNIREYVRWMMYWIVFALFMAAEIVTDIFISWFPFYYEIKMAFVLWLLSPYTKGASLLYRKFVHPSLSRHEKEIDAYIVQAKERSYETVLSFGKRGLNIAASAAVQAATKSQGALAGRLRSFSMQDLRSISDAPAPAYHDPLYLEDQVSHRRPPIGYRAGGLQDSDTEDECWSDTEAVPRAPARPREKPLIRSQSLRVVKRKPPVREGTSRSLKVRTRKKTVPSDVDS
inactive: [1] 0.08 | [2] 0.001 | [3] 0.047 | [4] -0.043 | Nexturastat A 0.107 | vemurafenib 0.008 | [5] 0.126 | [6] 0.019 | givinostat 0.011 | barasertib 0.002 | [7] -0.023 | volasertib -0.043 | [8] -0.011 | epoxomicin -0.08 | [9] 0.024 | [10] 0.051 | [11] -0.015 | rosiglitazone -0.033 | [12] 0.079 | [13] -0.134

RPS9 (UniProt P46781)
inactive: [1] 0.039 | [2] 0 | [3] -0.073 | [4] -0.016 | Nexturastat A 0.104 | vemurafenib -0.107 | [5] -0.066 | [6] 0.087 | givinostat 0.038 | barasertib -0.114 | [7] 0.203 | volasertib 0.339 | [8] 0.02 | epoxomicin -0.24 | [9] 0.025 | [10] 0.088 | [11] -0.095 | rosiglitazone -0.078 | [12] 0.174 | [13] 0.146

RPS14 (UniProt P62263)
inactive: [1] 0.03 | [2] 0 | [3] -0.041 | [4] -0.004 | Nexturastat A 0.102 | vemurafenib -0.066 | [5] -0.038 | [6] 0.046 | givinostat 0.023 | barasertib -0.04 | [7] 0.043 | volasertib 0.362 | [8] 0.023 | epoxomicin -0.031 | [9] 0.015 | [10] 0.122 | [11] -0.066 | rosiglitazone -0.056 | [12] 0.095 | [13] 0.158
